The source of these data is PubChem BioAssay.

Experiment [1] has as its system Plasmodium falciparum Sir2 (PF13_0152, Sir2A). Nature of the experiment: Plasmodium falciparum Sir2A binding compounds – biochemical, small-molecule microarray, 635 nm fluorescence, primary screen (AID 1098).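 Also: score merges spot fluorescence intensity with its signal-to-noise ratio.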 The settings on record: fluorescence 635 nm, higher = more signal.
Experiment [2] is described as follows: probe aDKK1 binding to arrayed compounds – biochemical, biotinylated probe, 635/667 nm fluorescence, primary screen (AID 1099).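 Also: score merges 667nm spot fluorescence with signal to noise across triplicate slides.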 The note with it: small-molecule microarray, higher = more signal.
The nature of experiment [3]: probe aCHRDL2 binding to arrayed compounds – biochemical, biotinylated probe, 635/667 nm fluorescence, primary screen (AID 1100). The settings on record: small-molecule microarray, higher = more signal.
The nature of experiment [4]: change in splice reporter luminescence, either direction, cell-based, HEK293, spliceosome inhibition project, primary screen (AID 1101).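 Also: HEK293 cells carrying a splicing-competent luciferase reporter gene; test concentration not given here.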 The note with it: HEK293 splicing luciferase reporter, 24 h, higher = more signal, called active from +8 up or from −8 down. (In general: In a reporter assay the amount or activity of a reporter protein is the signal.)
For experiment [5], the target named is Fibroblast growth factor 10 (Homo sapiens) (UniProt O15520). Nature of the experiment: compounds binding fibroblast growth factor 10 – biochemical, small-molecule microarray, 635 nm fluorescence, primary screen (AID 1102). The settings on record: FGF10 binding, fluorescence 635 nm, higher = more signal.
The subject of experiment [6] is glycogen synthase kinase-3 (GSK3A per assay name; protocol says GSK3B). The experiment is described as follows: compounds binding glycogen synthase kinase-3 – biochemical, small-molecule microarray, 635 nm fluorescence, GSK3A, primary screen (AID 1103). Also: the record names both GSK3A and GSK3B. The settings on record: fluorescence 635 nm, higher = more signal.
For experiment [7], the target named is Epidermal growth factor receptor (Homo sapiens) (UniProt P00533). Nature of the experiment: compounds binding epidermal growth factor receptor – biochemical, small-molecule microarray, 635 nm fluorescence, primary screen (AID 1104).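 Also: score merges 667 nm emission intensity with spot signal to noise over triplicate slides.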 The settings on record: EGFR binding, higher = more signal.
Experiment [8] addresses Follistatin-related protein 3 (Homo sapiens) (UniProt O95633). Nature of the experiment: compounds binding follistatin-related protein 3 – biochemical, small-molecule microarray, 635 nm fluorescence, primary screen (AID 1105).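 Also: score merges emission near 667 nm and signal to noise per printed spot across three slides.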 The settings on record: FSTL3 binding, higher = more signal.
For experiment [9], the target named is Dickkopf-related protein 1 (Homo sapiens) (UniProt O94907). Nature of the experiment: small molecules binding DKK1 protein – biochemical, small-molecule microarray, 635 nm fluorescence scan, primary screen (AID 1106).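 Also: score merges emission near 667 nm with signal to noise over three replicate slides.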 The settings on record: higher = more signal.
Experiment [10] has as its system Inhibin beta A chain (activin A). Nature of the experiment: small molecules binding activin A – biochemical, small-molecule microarray, 635 nm fluorescence scan, primary screen (AID 1107).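 Also: mouse activin A protein probed at 4.33 µg/mL on printed slides; score merges bound-protein fluorescence near 667 nm with spot signal-to-noise.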 The note with it: INHBA, higher = more signal.
Experiment [11] concerns Human papillomavirus type 1a protein E7 (residues 44-93). Nature of the experiment: small molecules binding HPV E7 44-93 – biochemical, small-molecule microarray, residues 44-93, 635 nm fluorescence, primary screen (AID 1108).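 Also: E7 fragment applied at 1 µg/mL in TBST for 1 h at 4 C; score combines spot fluorescence with its signal to noise ratio.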 The note with it: fluorescence 635 nm, higher = more signal.
Experiment [12] in a line: hepatitis C replication reporter changes, two-sided – Huh7 cells, luciferase reporter, HCV replication inhibitor project, primary screen (AID 1109).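 Also: huh7 hepatoma cells harbouring a luciferase neomycin HCV replicon reporter; luciferase luminescence as measure of HCV replicon replication; test concentration not given here.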 The note with it: Huh7 HCV replicon luciferase reporter, 48 h; higher = more signal.
For experiment [13], the target named is Left-right determination factor 2 (Homo sapiens) (UniProt O00292). The experiment is described as follows: small molecules binding LEFTY2 protein – biochemical, small-molecule microarray, 635 nm fluorescence scan, primary screen (AID 1110). The note with it: higher = more signal.
Experiment [14] has as its target Calmodulin-1 (Homo sapiens) (UniProt P0DP23). The experiment is described as follows: small molecules binding calmodulin-1 with EGTA – biochemical, small-molecule microarray, Cy5-labelled CALM1, profiling panel (AID 1111).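 Also: labelled calmodulin applied in Tris saline Tween buffer holding calcium plus EGTA and DTT.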 The settings on record: Cy5-CALM1 binding fluorescence, higher = more signal.
Experiment [15] shares this target. The experiment is described as follows: small molecules binding Ca-loaded calmodulin-1 – biochemical, small-molecule microarray, Cy5-labelled CALM1, plus calcium, artefact control for SMM control-protein annotation, profiling panel (AID 1112).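 Also: score merges spot fluorescence with signal to noise from triplicate slides.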 The settings on record: Cy5-CALM1 binding fluorescence, higher = more signal.
A short description of experiment [16]: probe aWnt5a binding to arrayed compounds – biochemical, biotinylated probe, 635/667 nm fluorescence, primary screen (AID 1113).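 Also: score merges 667 nm fluorescence intensity with signal-to-noise per printed feature.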 The note with it: small-molecule microarray, higher = more signal.
The nature of experiment [17]: probe aShh binding to arrayed compounds – biochemical, biotinylated probe, 635/667 nm fluorescence, primary screen (AID 1114).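 Also: probe is biotin-labelled aShh protein from a stem cell growth factor screen; measures binding of labelled protein to compounds printed on the slide; score merges feature fluorescence at 667 nm with signal-to-noise.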 The settings on record: small-molecule microarray, higher = more signal.
A short description of experiment [18]: probe aNog binding to arrayed compounds – biochemical, biotinylated probe, 635/667 nm fluorescence, primary screen (AID 1115).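 Also: probe is biotinylated aNog protein used at 0.15 µg/mL for 1 h at 4 C; z-score combines 667 nm fluorescence of each spot with its signal to noise.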 The settings on record: small-molecule microarray, higher = more signal.
Experiment [19] addresses Torsin-1A-interacting protein 1 (Homo sapiens) (UniProt Q5JTV8). Nature of the experiment: compound microarray binding of lysate hLAP1 – cell lysate, small-molecule microarray, COS7 lysate, 635/667 nm fluorescence, primary screen (AID 1116). The note with it: 635 nm fluorescence, higher = more signal.
The target of experiment [20] is Alpha-bungarotoxin (Bungarus multicinctus) (UniProt P60615). Nature of the experiment: compounds binding labelled alpha-BTX control protein – biochemical, small-molecule microarray, Alexa647 label, 635/667 nm fluorescence, artefact control for SMM control protein annotation, profiling panel (AID 1117). The settings on record: alpha-BTX-A647 binding fluorescence, higher = more signal.

Molecules are shown by their SMILES. Calls of active or inactive are those of the source.

Sequence of Left-right determination factor 2 (Homo sapiens) (O00292 whole entry, looked up): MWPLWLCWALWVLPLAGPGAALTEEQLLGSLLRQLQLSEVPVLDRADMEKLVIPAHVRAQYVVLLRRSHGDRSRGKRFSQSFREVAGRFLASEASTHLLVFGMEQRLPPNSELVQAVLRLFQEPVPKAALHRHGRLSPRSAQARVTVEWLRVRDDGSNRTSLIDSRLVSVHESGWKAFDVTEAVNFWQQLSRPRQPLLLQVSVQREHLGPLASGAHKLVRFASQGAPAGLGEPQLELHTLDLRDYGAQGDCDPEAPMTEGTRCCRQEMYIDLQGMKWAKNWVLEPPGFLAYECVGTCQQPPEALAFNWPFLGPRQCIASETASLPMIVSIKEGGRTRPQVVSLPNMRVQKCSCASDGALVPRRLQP
Sequence of Alpha-bungarotoxin (Bungarus multicinctus) (P60615 whole entry, looked up): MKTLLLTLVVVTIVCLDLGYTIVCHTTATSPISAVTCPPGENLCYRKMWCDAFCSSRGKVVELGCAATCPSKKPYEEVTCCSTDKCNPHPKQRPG
Sequence of Follistatin-related protein 3 (Homo sapiens) (O95633 whole entry, looked up): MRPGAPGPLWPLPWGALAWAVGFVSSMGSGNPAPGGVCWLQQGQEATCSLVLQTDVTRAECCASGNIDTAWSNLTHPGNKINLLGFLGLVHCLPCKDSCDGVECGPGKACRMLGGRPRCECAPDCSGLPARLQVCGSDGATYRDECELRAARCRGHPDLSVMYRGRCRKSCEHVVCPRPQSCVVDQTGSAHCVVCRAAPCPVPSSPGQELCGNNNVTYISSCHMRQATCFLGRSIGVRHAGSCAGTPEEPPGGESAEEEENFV
Sequence of Torsin-1A-interacting protein 1 (Homo sapiens) (Q5JTV8 whole entry, looked up): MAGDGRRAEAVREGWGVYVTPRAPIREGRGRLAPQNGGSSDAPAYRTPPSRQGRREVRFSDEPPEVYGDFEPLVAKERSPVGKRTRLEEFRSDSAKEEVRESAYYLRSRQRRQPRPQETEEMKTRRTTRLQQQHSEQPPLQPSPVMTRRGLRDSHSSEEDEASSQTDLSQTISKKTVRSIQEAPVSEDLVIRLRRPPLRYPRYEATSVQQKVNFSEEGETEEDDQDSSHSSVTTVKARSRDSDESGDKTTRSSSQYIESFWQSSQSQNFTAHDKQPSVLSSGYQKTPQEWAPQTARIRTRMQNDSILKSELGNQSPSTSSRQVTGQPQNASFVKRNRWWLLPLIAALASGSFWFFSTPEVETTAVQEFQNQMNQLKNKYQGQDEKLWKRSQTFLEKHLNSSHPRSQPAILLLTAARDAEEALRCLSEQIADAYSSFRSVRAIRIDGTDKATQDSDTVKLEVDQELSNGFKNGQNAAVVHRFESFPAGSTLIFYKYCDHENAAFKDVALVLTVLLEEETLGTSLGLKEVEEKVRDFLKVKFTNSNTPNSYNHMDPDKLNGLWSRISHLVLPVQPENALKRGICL
Sequence of Dickkopf-related protein 1 (Homo sapiens) (O94907 whole entry, looked up): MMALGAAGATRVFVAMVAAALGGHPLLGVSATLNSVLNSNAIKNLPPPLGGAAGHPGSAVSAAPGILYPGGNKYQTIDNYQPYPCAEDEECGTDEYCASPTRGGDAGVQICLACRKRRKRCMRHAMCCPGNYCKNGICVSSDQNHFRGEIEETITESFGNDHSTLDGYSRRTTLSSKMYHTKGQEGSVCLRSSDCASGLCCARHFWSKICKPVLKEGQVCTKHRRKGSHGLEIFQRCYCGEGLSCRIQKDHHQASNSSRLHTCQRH
Sequence of Epidermal growth factor receptor (Homo sapiens) (P00533 whole entry, looked up): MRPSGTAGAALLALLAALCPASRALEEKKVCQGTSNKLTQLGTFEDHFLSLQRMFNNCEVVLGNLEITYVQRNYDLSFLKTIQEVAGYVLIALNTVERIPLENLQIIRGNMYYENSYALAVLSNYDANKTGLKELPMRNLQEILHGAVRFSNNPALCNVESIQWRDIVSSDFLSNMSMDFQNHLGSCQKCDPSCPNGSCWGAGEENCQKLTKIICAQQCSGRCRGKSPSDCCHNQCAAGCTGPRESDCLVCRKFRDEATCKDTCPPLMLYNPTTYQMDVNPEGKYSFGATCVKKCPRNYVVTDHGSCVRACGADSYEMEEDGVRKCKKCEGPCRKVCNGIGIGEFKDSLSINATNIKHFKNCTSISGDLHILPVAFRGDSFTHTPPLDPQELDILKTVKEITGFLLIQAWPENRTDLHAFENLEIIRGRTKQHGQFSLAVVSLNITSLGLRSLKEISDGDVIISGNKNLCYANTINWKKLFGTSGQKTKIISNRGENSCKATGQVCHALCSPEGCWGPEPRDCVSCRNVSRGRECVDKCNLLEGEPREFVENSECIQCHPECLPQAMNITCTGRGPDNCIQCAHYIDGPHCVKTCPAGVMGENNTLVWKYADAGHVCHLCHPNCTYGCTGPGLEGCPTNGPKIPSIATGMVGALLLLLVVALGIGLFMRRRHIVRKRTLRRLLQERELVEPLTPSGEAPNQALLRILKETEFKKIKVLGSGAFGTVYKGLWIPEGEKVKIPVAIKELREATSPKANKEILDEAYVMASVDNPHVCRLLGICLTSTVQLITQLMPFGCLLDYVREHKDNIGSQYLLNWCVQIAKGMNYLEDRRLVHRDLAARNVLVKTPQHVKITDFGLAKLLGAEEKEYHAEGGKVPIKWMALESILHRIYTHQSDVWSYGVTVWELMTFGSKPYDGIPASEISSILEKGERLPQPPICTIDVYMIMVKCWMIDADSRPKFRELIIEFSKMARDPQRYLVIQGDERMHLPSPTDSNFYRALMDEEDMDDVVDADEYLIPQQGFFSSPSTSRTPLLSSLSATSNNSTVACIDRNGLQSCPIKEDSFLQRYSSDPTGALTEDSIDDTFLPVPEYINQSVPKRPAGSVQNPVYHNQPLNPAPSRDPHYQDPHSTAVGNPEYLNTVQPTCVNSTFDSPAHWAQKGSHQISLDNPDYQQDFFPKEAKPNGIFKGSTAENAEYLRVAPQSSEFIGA
Sequence of Fibroblast growth factor 10 (Homo sapiens) (O15520 whole entry, looked up): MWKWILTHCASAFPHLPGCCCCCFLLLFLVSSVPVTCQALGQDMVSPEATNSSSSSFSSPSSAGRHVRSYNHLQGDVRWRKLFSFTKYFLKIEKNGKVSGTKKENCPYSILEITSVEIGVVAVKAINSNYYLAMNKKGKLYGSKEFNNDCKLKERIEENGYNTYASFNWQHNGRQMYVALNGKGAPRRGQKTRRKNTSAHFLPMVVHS

Turning to `CC(C)(C)N1CC=CC23O[C@@H]4C=CCCOC(=O)C4[C@H]2C(=O)N(CCCCCO)[C@@H]3C1=O` (stereo not given in full), the composite z-score is 1.87 in experiment [1]; -0.399 in experiment [2]; 0.0199 in [3]; -0.0123 in [5]; 0.126 in experiment [6]; -0.0688 in experiment [7]. For the same compound, the composite z-score in experiment [8] is -0.361; in experiment [9], -0.236; in [10], 0.773; in [11], 0.433; in [13], -0.316; in experiment [14] it was -0.582. The composite z-score in experiment [15] is -0.839; in experiment [16], -0.0327; in [17], 0.0796; in experiment [18], -0.206; in experiment [19] it was 2.15; in [20], -0.949. The figures for the z-score in experiment [4] and in experiment [12] were 0.164 (inactive) and 0.651, respectively.
Regarding `C#CCCCON=C1C[C@@H](O)[C@@H](O)[C@@H]2[C@@H]3C(=O)N([C@@H](C)c4ccccc4)C(=O)[C@@H]3CC[C@H]12`, the composite z-score in [1] is 0.933; in [2], -0.253; in experiment [3] it was -0.483; in [5], 0.478; in experiment [6], 0.283; in experiment [7], 0.474. For the same compound, the composite z-score was 0.921 in experiment [8]; 0.618 in experiment [9]; 0.551 in [10]; 0.207 in experiment [11]; 0.45 in experiment [13]; 0.0505 in [14]. In addition, the composite z-score in experiment [15] is -0.602; in [16], 0.0354; in experiment [17], 0.0796; in [18] it was -0.285; in experiment [19], 0.418; in [20], 0.375. Moreover, the z-score was -1.28 (inactive) in experiment [4] and -0.638 in experiment [12].
Turning to `CCOC(=O)NN=C1C[C@@H](O)[C@@H](O)[C@@H]2[C@@H]3C(=O)N(CC)C(=O)[C@@H]3CC[C@@H]12`, the composite z-score in experiment [1] was 0.163; in [2], -0.407; in [3] it was -0.263; in [5] it was 0.664; in [6], 0.434; in experiment [7] it was 0.684. In addition, the composite z-score in [8] was 0.518; in experiment [9], 0.14; in [10], -0.232; in [11], 0.788; in experiment [13], 0.651; in [14], -0.21. The composite z-score in experiment [15] was -0.264; in [16] it was -0.118; in [17], -0.0977; in experiment [18] it was -0.213; in [19] it was 0.197; in [20] it was 0.595. The z-score in [4] was 0.379 (inactive); in experiment [12], -0.161.
With `CC(C)(C)N1C(=O)[C@H]2[C@H]3[C@H](O)[C@H](O)CC(=NO[C@@H]4O[C@H](CO)[C@@H](O)[C@H](O)[C@H]4O)[C@@H]3CC[C@H]2C1=O`, the composite z-score was 0.756 in experiment [1]; -0.393 in experiment [2]; -0.854 in experiment [3]; 0.522 in [5]; 0.869 in [6]; 0.768 in experiment [7]. Also, the composite z-score was 1.01 in [8]; 1.15 in experiment [9]; 0.911 in [10]; 0.964 in [11]; 0.761 in experiment [13]; -0.448 in experiment [14]. Also, the composite z-score in [15] is -1.36; in experiment [16], -0.0115; in experiment [17], 0.111; in experiment [18], -0.0144; in experiment [19], 0; in experiment [20], 1.28. The z-score is 0.519 (inactive) in experiment [4] and -0.105 in experiment [12].
Regarding `C=CC[C@@H]1C=C[C@H](ON=C(C)CCN2CCc3nc(CC)c(CC)cc3C2)[C@@H](CO)O1`, the composite z-score in experiment [1] was 1.17; in experiment [2] it was 0.0057; in [3], 0.386; in experiment [5] it was -0.0543; in [6], 0.491; in experiment [7], 0.609. Moreover, the composite z-score was 1.14 in [8]; 0.907 in [9]; 1.8 in experiment [10]; 0.714 in [11]; 0.83 in experiment [13]; -0.42 in experiment [14]. For the same compound, the composite z-score is -1.34 in experiment [15]; 0.0634 in experiment [16]; 0.0952 in experiment [17]; 0.222 in [18]; 0.779 in experiment [19]; 0.243 in experiment [20]. Further, the results for the z-score in experiment [4] and in experiment [12] were 0.00248 (inactive) and -1.57, respectively.
Take `C=C(/C(=C/C[C@@H](OC(=O)c1ccncc1)c1ccc(OCCO)cc1)c1cnc2ccccc2c1)C(C)C`: the composite z-score is 1.2 in experiment [1]; -0.144 in experiment [2]; -0.216 in experiment [3]; 1.54 in experiment [5]; 1.28 in experiment [6]; 0.419 in [7]. Further, the composite z-score turned out to be 1.24 in experiment [8]; 0.824 in [9]; 1.56 in experiment [10]; 0.901 in experiment [11]; 0.466 in experiment [13]; 0.193 in experiment [14]. For the same compound, the composite z-score in experiment [15] is -0.583; in experiment [16], -0.272; in experiment [17], -0.0234; in experiment [18], -0.302; in experiment [19], 2.75; in experiment [20] it was 1.26. Moreover, the z-score in experiment [4] was -2.87 (inactive); in [12], -3.18.
